Screens (PubChem BioAssay)
Only some compounds are listed: those with a hit (about 2.9% of all), similar ones and a draw of the others.
EPAC2 antag: human EPAC2 antagonism, validation. Q8WZA2. hit rate 1.7% among 16,000. EPAC2 Rap1B BODIPY-GDP exchange, fluorescence. Potency, µM (top dose mostly 112 µM), without a hit: top-dose activity, negative = inhibition, hits mostly inhibitors;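 further: 100% = activation by cAMP agonist control; nearly all actives have a fitted effect of over 40% in size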
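Fluorescent exchange read-out: 100 nM EPAC2 with 250 nM RAP1B–BODIPY-GDP and 50 uM GDP; BODIPY-GDP release lowers fluorescence. Read at 480/540 nm every 5 min for 30 min at room temperature; normalized to 6.5 mM cAMP.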
EPAC1 ag val: human EPAC1 agonism, validation; Potency, µM, for inactives: max response, positive = active, most hits filed as activators; EPAC1 Rap1b BODIPY-GDP exchange, fluorescence; O95398; hit rate 1% among 16,000; AID 1645883; further: nearly all actives have a fitted effect of over 70% in size
* hit, by the source's call; i = inactive; ? = inconclusive; ! = repeats disagree; [ ] = dose if it differs, or a comment. The call rests on the fitted dose curve; in most records, active means well fitted curve in the direction sought with a large enough effect; inconclusive means small, poorly fitted or top-dose-only effect, or another doubt; inactive means no such curve, though single readings can be large; an effect the other way counts as inactive or inconclusive. Unless noted, on the % scale 0 is the no-effect control and ±100 the full control effect; potency means the concentration at half of the fitted maximal effect.

SMILES | EPAC2 antag | EPAC1 ag val
CN1CCN(c2ncc3nc(-c4cn(C)c5ccccc45)c(=O)n(CCc4ccccc4)c3n2)CC1 | -25% | -7%
COC(=O)C1=C(C)NC(C)=C(C(=O)OCCSc2ccccc2)[C@@H]1C | ? | 17%
CCC(Oc1ccccc1)C(=O)N[C@@H]1C(=O)N2[C@@H]1SC(C)(C)[C@@H]2C(=O)O (stereo partly specified) | 5% | -20%
CC1=C(C(=O)OC(C)C)[C@@H](c2cccc3nonc23)C([N+](=O)[O-])=C(C)N1 | -51% | -1%
CC(C)C[C@H](NC(=O)[C@H](Cc1ccccc1)NC(=O)c1cnccn1)B(O)O | 2% | -13%
O=c1cnc2cnc(Oc3ccccc3)nc2n1Cc1cccs1 | 13µM* | 10%
COc1cc(CNC(=O)CCCC/C=C/C(C)C)ccc1O | 40µM*! | -36%
COC(=O)C[C@H]1c2ccc(C(F)(F)F)cc2S(=O)(=O)N1Cc1ccccc1 | 25µM* | -5%
CN(C)c1ncc2nc(-c3cccs3)c(=O)n(CCC#N)c2n1 | 113% | 100µM*
COc1cc(OC)c(C(C)=O)c(O)c1C | -9% | -17%
CC(C)=CCc1c(O)cc(O)c2c1O[C@H](c1ccccc1)CC2=O | 50µM* | ?
Cc1ccc2[nH]nc(C(=O)N3CCOc4ccc(CN5CCc6sccc6C5)cc4C3)c2c1 | -23% | -7%
CN(C)c1ccc(/C=C/c2ccnc3c2ccc2c(/C=C/c4ccc(N(C)C)cc4)ccnc23)cc1 | ? | -5%
Cc1oc(-c2cccc(NC(=O)c3ccccn3)c2)nc1CNC(=O)C#Cc1ccccc1 | -3% | 3%
O=C(O)c1cc(O)c2c(c1)[C@H]([C@H]1c3cc(C(=O)O)cc(O)c3C(=O)c3c(O[C@@H]4O[C@H](CO)[C@@H](O)[C@H](O)[C@H]4O)cccc31)c1cccc(O[C@@H]3O[C@H](CO)[C@@H](O)[C@H](O)[C@H]3O)c1C2=O | 79µM* | ?
COc1ccc(-c2nc3cc(C)ccc3cc2CN(C(=O)c2ccc(C)s2)C2CC2)cc1OC | ? | 5%
COc1cccc(-c2nc3cc(SC)ccc3cc2CN(C(=O)c2csc(C)n2)C2CC2)c1 | 16µM* | -2%
Cc1cnc(SCc2ccccn2)nc1C1CCCN(C(=O)c2scc3c2CCCC3)C1 (stereo unspecified) | ? | -14%
COCCn1c(=O)c(-c2cccc(C#N)c2)nc2cnc(Nc3ccccc3)nc21 | 10% | 112µM*
Cc1c(C(=O)NCC2COCCO2)cnn1-c1ncc2c(n1)-c1ccccc1CC2 (stereo unspecified) | -2% | -6%
CCOC(=O)C[C@H]1c2ccccc2S(=O)(=O)N1Cc1cccc(C(F)(F)F)c1 | 56µM* | -8%
O=S(=O)(O)c1cc(I)c(O)c2ncccc12 | 18% | 13%
C[C@@H]1C[C@H]2[C@@H]3CCC4=CC(=O)C=C[C@]4(C)[C@@]3(F)[C@@H](O)C[C@]2(C)[C@@]1(O)C(=O)COC(=O)c1cccc(S(=O)(=O)O)c1 | 35% | 8%
COCCn1c(=O)c(-c2cc(F)cc(F)c2)nc2cnc(Nc3cccc(OC)c3)nc21 | 0% | 89µM*
O=c1c(-c2cc(F)cc(F)c2)nc2cnc(N3CCOCC3)nc2n1Cc1cccs1 | -2% | -30%
SMILES | EPAC2 antag | EPAC1 ag val
CCOC(=O)C[C@H]1c2ccccc2S(=O)(=O)N1Cc1cc(OC)c(OC)c(OC)c1 | 11% | 18%
O=C1/C(=C\c2cccs2)CCC/C1=C\c1cccs1 | 0% | 9%
CC(=O)O[C@H]1C[C@@H]2CC[C@@H]3[C@H](CC[C@@]4(C)[C@H]3C[C@H](N3CC[N+](C)(C)CC3)[C@@H]4OC(C)=O)[C@@]2(C)C[C@@H]1N1CC[N+](C)(C)CC1 | 10% | -8%
COCCn1c(=O)c(-c2ccccc2)nc2cnc(Nc3ccccc3)nc21 | -15% | -14%
CC(C)(C)NCC(O)CSc1nc(-c2ccc(C(N)=O)s2)cs1 (stereo unspecified) | 3% | -2%
CCCCCCC[n+]1ccc(/C=C/c2c(C)[nH]c3ccccc23)cc1 | i | 100µM*
COc1ccc(C(=O)c2ccccc2O)c(O)c1 | 45µM*! | -4%
CCC(=O)O[C@]1(C(=O)CCl)[C@@H](C)C[C@H]2[C@@H]3C[C@H](F)C4=CC(=O)C=C[C@]4(C)[C@@]3(F)[C@@H](O)C[C@@]21C | ? | 11%
O=C(CCN1CCN(CCO)CC1)N1c2ccccc2Sc2ccc(C(F)(F)F)cc21 | 7% | 13%
O=C1O[C@@H]2[C@@H](O)[C@H](O)O[C@@H]2[C@H]1O | -15% | 5%
OC[C@H]1OC([S-])[C@H](O)[C@@H](O)[C@@H]1O.[Au+] (stereo partly specified) | -28% | 6%
COc1ccc(-n2c(=O)c(-c3cccs3)nc3cnc(N4CCOCC4)nc32)cc1 | -26% | ?
CCC(=O)O[C@H]1[C@H](O[C@@H]2[C@@H](C)[C@H](O[C@H]3C[C@@](C)(OC)[C@@H](O)[C@H](C)O3)[C@@H](C)C(=O)O[C@H](CC)[C@@](C)(O)[C@H](O)[C@@H](C)C(=O)[C@H](C)C[C@@]2(C)O)O[C@H](C)C[C@@H]1N(C)C | 32µM* | -70%
